Results on ten molecules are retold here after PubChem BioAssay.

The experiment is described as follows: viability loss with induced miR-34 in A549 – imaging, A549 dox-inducible miR-34, nuclei and caspase counts, primary screen (AID 1347080). Also: test concentration not given here. The conditions noted are these: A549 miR-34 inducible, Hoechst nuclei count, 48 h; measured here: total cells with miR-34 induction; stronger effect = lower value.
`CCC(=O)O[C@H]1CCC2C3CCc4cc(O)ccc4C3CC[C@@]21C` (stereo not given in full) had a cell count of 10500.
In the case of `CC(C)CC(=O)N[C@H](C(=O)NC(C(=O)NC(CC(C)C)[C@@H](O)CC(=O)N[C@@H](C)C(=O)N[C@@H](CC(C)C)[C@@H](O)CC(=O)O)C(C)C)C(C)C` (stereo not given in full) it was 12400; in that of `CC(=O)N[C@@H]1[C@@H](O[C@H](C)C(=O)O)[C@H](O)[C@@H](CO)O[C@@H]1O`, 8610; in that of `CNS(=O)(=O)c1ccc(NC(=O)c2ccccc2C(=O)O)cc1` (tested in a mixture with another compound), 11500.
`CN1CC[C@]23c4ccccc4N[C@H]1[C@]21CCN(C)[C@H]3Nc2ccccc21` gave a cell count of 9800.
For `c1ccc(-c2[nH]ncc2-c2ccnc3ccccc23)nc1`, the cell count worked out at 4970.
For `C[C@H]1[C@H](C)CC[C@]2(C(=O)O[C@@H]3O[C@H](COC4O[C@H](CO)[C@@H](OC5O[C@@H](C)[C@H](O)[C@@H](O)[C@H]5O)[C@H](O)[C@H]4O)[C@@H](O)[C@H](O)[C@H]3O)CC[C@]3(C)C(=CC[C@@H]4[C@@]5(C)C[C@@H](O)[C@H](O)[C@@](C)(CO)C5CC[C@]43C)[C@H]12` (stereo not given in full) the value was 8940; for `CCOCCOCCOCCOCCOCCOCCOCCOCCOCCO` (tested in a mixture with another compound), 11300.
`CC[N+]1(C)[C@@H]2CC[C@H]1CC(OC(=O)[C@H]1CCC(C(=O)OC3C[C@H]4CC[C@@H](C3)[N+]4(C)CC)(c3ccccc3)c3ccccc31)C2` (stereo not given in full) yielded a cell count of 9010.
In the case of `Oc1cccc(-c2nc(N3CCOCC3)c3sccc3n2)c1` it was 2340.
